Compound activity deposited in PubChem BioAssay by several laboratories.
Most compounds without a hit are left out; they make up all but 1.1% or so of the library.
beta cell repl – induces beta-cell replication in MIN6 cells. actives 0.29% (n = 330,000). MIN6 cells proliferation, ATPlite luminescence, 48 h; cells starved in 0.2% serum; 100% = growth in 10% serum. proliferation, % at 10 µM;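 active = compounds whose signal lies at least 3.5 SD above the mean of all wells on their plate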;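 note: 0% = DMSO-treated cells in low-serum medium and 100% = 10% serum control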
A1 inh – inhibitors of the anti-apoptotic protein A1, read as caspase activation; MEF A1-2A-BIM cells, Caspase-Glo 3/7 luminescence, 3 h; percent of clofoctol response, vehicle zero; caspase activation, % (concentration not given with the values); actives 0.066% (n = 330,000);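 active = over half of replicate activation scores above 10%, or exactly half above 10 with the replicate mean above 10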
A3A deaminase – human APOBEC3A DNA deaminase inhibition; P31941; recombinant A3A, FAM/TAMRA ssDNA deamination fluorescence; inhibition, % at 20 µM; actives 0.41% (n = 330,000); AID 493011;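 active = at least 40% inhibition at 20 µM here, with at most 30% in a related deaminase screen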;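 note: plate controls were A3A with DMSO for no effect and wells lacking A3A enzyme for full effect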
Target sequence (P31941 whole entry, looked up): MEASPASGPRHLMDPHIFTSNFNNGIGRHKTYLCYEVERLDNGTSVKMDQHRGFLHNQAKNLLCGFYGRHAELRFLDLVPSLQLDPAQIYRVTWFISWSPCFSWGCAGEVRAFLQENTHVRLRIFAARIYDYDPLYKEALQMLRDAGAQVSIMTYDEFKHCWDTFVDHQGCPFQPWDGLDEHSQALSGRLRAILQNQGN
A3G deaminase – blocks human APOBEC3G single-stranded DNA deamination | Q9HC16 | recombinant A3G, ssDNA deamination FAM/TAMRA fluorescence | inhibition, % at 20 µM | actives 0.28% (n = 330,000) | AID 493012;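 active = inhibition of at least 40% at 20 µM, with no more than 30% in the related APOBEC3A deaminase screen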;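 note: plate controls were DMSO wells with A3G for no effect and wells lacking A3G enzyme for full effect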
A3G conf – APOBEC3G (human) deaminase inhibition, confirmed. shares compounds with A3G deaminase. recombinant A3G ssDNA deaminase, UDG/FAM-TAMRA fluorescence. inhibition, % at 20 µM. actives 72% (n = 890). AID 493152;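 active = inhibition reaching a set limit in any replicate at 20 µM, the limit being 80% of the first screen's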
UDG A3G counter – inhibits E. coli UDG, flagging false APOBEC3G inhibitors; shares compounds with A3G deaminase; UDG counterscreen, FAM/TAMRA oligo fluorescence; inhibition, % at 20 µM; AID 504715; 710 tested, under 10 active;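 active = compounds giving 40% or more inhibition at 20 µM in any one of the three replicates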;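 note: plate controls were DMSO wells with UDG and oligo for no effect and DMSO wells lacking both for full effect; inhibitors lower the FAM signal released by uracil excision and alkaline cleavage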
Target sequence (P12295 whole entry, looked up): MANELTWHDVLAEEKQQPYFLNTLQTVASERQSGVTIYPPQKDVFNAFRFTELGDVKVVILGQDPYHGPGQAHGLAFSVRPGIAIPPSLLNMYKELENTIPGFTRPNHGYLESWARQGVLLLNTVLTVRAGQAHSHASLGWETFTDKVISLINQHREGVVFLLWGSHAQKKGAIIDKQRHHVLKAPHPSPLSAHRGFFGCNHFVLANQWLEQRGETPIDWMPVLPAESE
Starred values were filed as active, the others as inactive; / = no result shown; + = active, no number.

SMILES | beta cell repl | A1 inh | A3A deaminase | A3G deaminase | A3G conf | UDG A3G counter
Nc1ccccc1SSc1ccccc1N | -6 | 0 | 1 | 82* | 63* | 1
CCc1c(C)sc(NC(=O)Cn2nc(C)c([N+](=O)[O-])c2C)c1C(N)=O | -2 | 0 | 0 | 52* | 24* | -4
Nc1scc2c(C(=O)N/N=C/c3ccc(Cl)cc3)nn(-c3ccccc3)c(=O)c12 | -2 | 0 | -5 | 51* | + | -1
COc1cc(-c2c(C#N)c(N)nc3[nH]c(=S)[nH]c(=O)c23)ccc1O | -1 | 1 | 2 | -5 | / | /
Cc1ccc(C)c(NC(=O)c2cnccn2)c1 | -2 | 1 | 0 | 1 | / | /
C/C(=N\Nc1cccc2cccnc12)c1ccc(N)cc1 | -2 | 0 | 3 | 58* | 27 | /
CC[C@]12c3[nH]c4cc(CCC(=O)N(C)C)ccc4c3CCN1C(=O)[C@@H](CC(=O)NCCCn1ccnc1)C[C@@H]2C(=O)N1CCN(C(=O)c2ccco2)CC1 | / | / | 2 | -1 | / | /
CCN(CC)c1ccc(NC(=O)COc2ccccc2C)cc1S(=O)(=O)Nc1ccccc1OC | -5 | -1 | 4 | 50* | 61* | 3
O=C(NCc1ccncc1)/C(=C/c1cccc([N+](=O)[O-])c1)NC(=O)c1ccccc1 | -2 | -1 | -2 | -6 | / | /
COc1cc(C(=O)NCC(=O)N2CCN(S(=O)(=O)c3cc(C)ccc3C)CC2)cc(OC)c1OC | -5 | 0 | 4 | -4 | / | /
Cc1cc(C)c(OCC(=O)OCC(=O)NCC2CCCCC2)c(C)c1 | 0 | 1 | 0 | -10 | / | /
Cc1ccc(NC(=O)Cn2sc3nc(C)cc(C)c3c2=O)c(Cl)c1 | -6 | 0 | -8 | 72* | 92* | -1
Cc1nc2cc(Cl)ccc2n1-c1ccccc1 | -3 | 0 | -1 | -3 | / | /
O=C(Oc1ccc(-n2cnnn2)cc1)c1ccccc1 | -1 | 1 | 2 | 2 | / | /
COc1ccc(C2NC(=S)N3C(c4ccc(OC)cc4)NC(=S)N23)cc1 (stereo not drawn) | -1 | -2 | -3 | 45* | 34* | -3
Cc1n[nH]c(=S)n1/N=C/c1c(O)ccc2ccccc12 | -4 | 0 | -3 | 46* | 85* | -2
CCc1ccc(N2CSC3=C(C#N)C(c4cccs4)CC(=O)N3C2)cc1 (stereo not drawn) | -2 | 0 | 16 | 49* | 50* | -2
CC[n+]1c(/C=C2\C=C(C)CC(C)(C)C2)sc2ccccc21 | -4 | 0 | 20 | 50* | 57* | /
COc1cc(C(=S)N2CCN(C(c3ccccc3)c3ccccc3)CC2)cc(OC)c1O | -3 | 0 | -5 | 43* | 18 | 2
COc1cccc(C(=O)NCc2n[nH]c(=S)n2-c2cccc(C)c2)c1 | 0 | 0 | 0 | 47* | 61* | -3
CCn1c(N)c(C(=O)NCC2CCCO2)sc1=S (stereo not drawn) | -2 | 0 | -13 | 40* | 67* | 1
O=C(Nc1cccc2ccccc12)c1ccccc1NS(=O)(=O)c1cccc2cccnc12 | -1 | 0 | -3 | -8 | / | /
COc1ccc(C2CC(=O)N3CN(c4ccc(C)c(Cl)c4)CSC3=C2C#N)cc1OC (stereo not drawn) | 4 | 0 | -2 | 45* | 19 | -2
COc1ccccc1-n1c(-c2ccccc2)n[nH]c1=S | -1 | -1 | 3 | 68* | 58* | -4
Cc1cc(C)c2c(=O)n(CC(=O)Nc3ccc(Cl)cc3)sc2n1 | -6 | 1 | -7 | 82* | 93* | 0
SMILES | beta cell repl | A1 inh | A3A deaminase | A3G deaminase | A3G conf | UDG A3G counter
O=C(c1ccccc1)N1CCN(CC(O)COCC2CC=CCC2)CC1 (stereo not drawn) | 0 | 1 | -2 | -1 | / | /
Cc1nc2c(=O)[nH]c(=S)n(C)c2nc1C | -1 | 0 | -2 | 52* | 20 | -35
COc1ccc(CNC(=O)c2ccc(N3CCC4(CC3)CC(c3ccc(Cl)cc3)=NO4)c(NC(=O)Cc3ccc(F)cc3)c2)cc1 | 2 | 3 | 4 | -3 | / | /
CCOC(=O)NC(=O)CSc1nc(-c2ccc(C)c(C)c2)cn1-c1ccccc1 | -1 | 0 | 1 | -1 | / | /
CCOC(=O)c1c(NC(=O)c2ccccc2N(C)S(=O)(=O)c2ccccc2)sc2c1CCCC2 | -1 | 0 | 1 | 2 | / | /
O=C(Nc1ccc(CN2CCCCC2)cc1)c1sc2ccccc2c1Cl | -6 | 0 | 3 | -9 | / | /
